This note sets out measurements from PubChem BioAssay (Tox21).

Calls of active or inactive are those of the source. The call rests on the fitted dose curve.
On the % scale 0 is the no-effect control and ±100 the full control effect.

Sequence of Estrogen receptor (Homo sapiens) (P03372 whole entry, looked up): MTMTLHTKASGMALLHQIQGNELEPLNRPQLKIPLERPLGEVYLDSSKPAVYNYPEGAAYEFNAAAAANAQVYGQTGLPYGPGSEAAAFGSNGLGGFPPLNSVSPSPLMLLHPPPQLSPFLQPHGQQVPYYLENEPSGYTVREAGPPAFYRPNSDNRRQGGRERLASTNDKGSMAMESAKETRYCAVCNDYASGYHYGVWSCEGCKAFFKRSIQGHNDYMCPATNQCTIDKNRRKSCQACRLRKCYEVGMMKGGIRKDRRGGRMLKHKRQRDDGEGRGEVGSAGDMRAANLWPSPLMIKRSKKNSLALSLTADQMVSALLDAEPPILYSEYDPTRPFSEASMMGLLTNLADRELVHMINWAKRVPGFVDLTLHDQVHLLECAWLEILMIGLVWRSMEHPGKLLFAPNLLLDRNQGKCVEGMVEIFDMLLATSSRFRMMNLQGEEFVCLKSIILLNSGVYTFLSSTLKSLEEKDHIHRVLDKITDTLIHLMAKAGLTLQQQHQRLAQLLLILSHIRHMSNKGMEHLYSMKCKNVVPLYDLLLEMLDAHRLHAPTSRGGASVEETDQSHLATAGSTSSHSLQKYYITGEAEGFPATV

The assay addresses Estrogen receptor (Homo sapiens) (UniProt P03372). Briefly: qHTS assay to identify small molecule agonists of the estrogen receptor alpha (ER-alpha) signaling pathway in the presence of an antagonist (AID 1259383). Further: top concentration of the series differs between compounds; nearly all actives have a fitted effect of over 15% in size. The following applies: VM7Luc4E2 cells, ERE-luciferase, +ICI-182,780, 22 h; series mostly up to 92.4 µM; activation: at the top concentration. The procedure, abridged:
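VM7Luc4E2 cells (endogenous full-length ER-alpha, 4×ERE-luciferase) were precultured 5 days in phenol red-free medium with 10% charcoal-stripped FBS, given 10.0nM ICI-182,780 (final), then treated with compounds at 15 concentrations for 22hr at 37C; luminescence read with ONE-Glo.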
Background: Quantitative high-throughput screening tests each substance at several concentrations.
As to `Nc1ccc2cc(S(=O)(=O)O)cc(O)c2c1`, the “activation” value was -1.36% (inactive).

Turning to `CCOC(=O)c1ccc(OC(=O)CCCCCN=C(N)N)cc1`, the “activation” value is 2.27% [at 42.5 µM] (inactive).

Consider `On1nnc2ccccc21`, for which the “activation” value is -0.689% (inactive).

For `CCCCOCCOC(=O)COc1nc(Cl)c(Cl)cc1Cl`, the “activation” value is 0.638% (inactive).

On to `COc1ccc2nc(SCc3ncc(C)c(OC)c3C)[nH]c2c1`, for which the “activation” value was 6.67% [at 42.5 µM] (inactive).

With `CC(=O)c1ccc2c(c1)Cc1ccccc1-2`, the “activation” value is 15.5% (inactive).

As to `COc1ccc2c(c1)C(=O)N(CCc1ccc(S(=O)(=O)NC(=O)NC3CCCCC3)cc1)C(=O)C2(C)C`, the “activation” value is 1.3% [at 42.5 µM] (inactive).

`CC(=O)Nc1cccc(C)c1`: the “activation” value is 0.537% (inactive).

For the compound `O=C(O)Cc1cn(-c2ccccc2)nc1-c1ccc(Cl)cc1`, the “activation” value was -0.622% [at 42.5 µM] (inactive).

With `ClCCCl`, the “activation” value was -0.205% (inactive).

For `CC1=CCC(C(C)C)=CC1`, the “activation” value is -2.04% (inactive).

Turning to `O=C(OCC(O)CO)c1ccccc1Nc1ccnc2c(C(F)(F)F)cccc12` (centres undefined), the “activation” value was -1.01% [at 42.5 µM] (inactive).

In the case of `C=C(C)C(=O)OCc1ccccc1`, the “activation” value was -0.772% (inactive).

Take `O=C1c2cccc3c2[C@H](CCC3)CN1[C@@H]1CN2CCC1CC2`: the “activation” value was -0.0642% [at 42.5 µM] (inactive).
